Our source for the potency estimated from few doses values is PMC11062922 (Nature Chemical Biology, 2023).

Common to all, as to set-up: species or system human, MV4-11 + K-562 + COLO205 + SK-N-BE2 + OVCAR-8
The test system of one assay is ADK. Particulars: read-out: apparent Kd; compound concentrations:100 nM and 1000 nM (sheet 'Samples'); n = 1.
For a further assay, the system named is PIK3CB. The following applies: read-out: apparent Kd; compound concentrations:100 nM and 1000 nM (sheet 'Samples'); n = 1.
The next assay concerns PIK3CD. Particulars: read-out: apparent Kd; compound concentrations:100 nM and 1000 nM (sheet 'Samples'); n = 1.
A further assay deals with RIOK2. Particulars: read-out: apparent Kd, n = 1.
A further assay deals with ADRBK1. Particulars: read-out: apparent Kd, compound concentrations: 100 nM and 1000 nM (sheet 'Samples'), n = 1.
The next assay deals with CLK3. Particulars: read-out: apparent Kd; compound concentrations: 100 nM and 1000 nM (sheet 'Samples'), CATDS: 0.62903265036008305; n = 1.
The next assay relates to AKT1. The following applies: read-out: apparent Kd; compound concentrations: 100 nM and 1000 nM (sheet 'Samples'), CATDS: 4.8230371724731401E-2; n = 1.
A further assay concerns AKT2. Particulars: read-out: apparent Kd; compound concentrations: 100 nM and 1000 nM (sheet 'Samples'), CATDS: 6.0440208262816403E-2; n = 1.
In a further assay the test system is CDK6. The following applies: read-out: apparent Kd; compound concentrations: 100 nM and 1000 nM (sheet 'Samples'), CATDS: 5.1522031717759098E-2; n = 1.
In a further assay the test system is FLT3. Particulars: read-out: apparent Kd; compound concentrations: 100 nM and 1000 nM (sheet 'Samples'), CATDS: 6.2638012545430999E-2; n = 1.
In a further assay the test system is HSP90B1. The following applies: read-out: apparent Kd; compound concentrations: 100 nM and 1000 nM (sheet 'Samples'), CATDS: 7.7391071706101697E-2; n = 1.
A further assay deals with IARS. Particulars: read-out: apparent Kd; compound concentrations: 100 nM and 1000 nM (sheet 'Samples'), CATDS: 5.4756501565327097E-2; n = 1.
The test system of the next assay is MAP2K1. Particulars: read-out: apparent Kd; compound concentrations: 100 nM and 1000 nM (sheet 'Samples'), CATDS: 5.5357684673120397E-2; n = 1.
A further assay has as its system MAP2K2. Particulars: read-out: apparent Kd; compound concentrations: 100 nM and 1000 nM (sheet 'Samples'), CATDS: 6.2527819701534898E-2; n = 1.
Another assay concerns MAPK14. The following applies: read-out: apparent Kd; compound concentrations: 100 nM and 1000 nM (sheet 'Samples'), CATDS: 6.9601617206552405E-2; n = 1.
Another assay relates to MAPKAPK2. The following applies: read-out: apparent Kd; compound concentrations: 100 nM and 1000 nM (sheet 'Samples'), CATDS: 5.3693102707434E-2; n = 1.
Another assay relates to MDN1. The following applies: read-out: apparent Kd; compound concentrations: 100 nM and 1000 nM (sheet 'Samples'), CATDS: 0.23126444967608101; n = 1.
A further assay has as its system NNT. Particulars: read-out: apparent Kd; compound concentrations: 100 nM and 1000 nM (sheet 'Samples'), CATDS: 4.6645770981233098E-2; n = 1.
For the next assay, the system named is NQO1. The following applies: read-out: apparent Kd; compound concentrations: 100 nM and 1000 nM (sheet 'Samples'), CATDS: 6.3403997272240303E-2; n = 1.
Another assay has as its system PYGL. The following applies: read-out: apparent Kd; compound concentrations: 100 nM and 1000 nM (sheet 'Samples'), CATDS: 4.60061770009558E-2; n = 1.
The test system of the next assay is VDAC3. Particulars: read-out: apparent Kd; compound concentrations: 100 nM and 1000 nM (sheet 'Samples'), CATDS: 5.6878291770418803E-2; n = 1.

Read-outs that look alike come from different tables or passages of the source.

With `O=c1cc(N2CCOCC2)nc2n(Cc3cccc4ccccc34)ccn12` [GSK2333389A], the potency estimated from few doses in the assay with ADK is 0.889 µM; in the assay with PIK3CB it was 0.0161 µM; with PIK3CD it was 0.214 µM; with RIOK2 (compound concentrations:100 nM and 1000 nM (sheet 'Samples')) it was 1.89 µM.
For the compound `COc1cc(Nc2ncc3c(C)nc(-c4cccc(C(F)(F)F)c4)n3n2)cc(OC)c1OC` [GW837331X], the potency estimated from few doses in the assay on ADRBK1 (CATDS: 1) was 2.01 µM.
Turning to `COc1ccc2cc(-c3nc(-c4ccccc4C(C)C)[nH]c3-c3ccncc3)ccc2c1` [SB-660566], the potency estimated from few doses in the assay with ADRBK1 (CATDS: 0.41489344635778702) was 2.07 µM; in the assay on CLK3, 0.865 µM.
Consider `Cc1ccc(NC(=O)Nc2cc(C(C)(C)C)nn2-c2ccccc2)cc1` [GSK1014915A], for which the potency estimated from few doses in the assay with ADRBK1 (CATDS: 5.8321770731493798E-2) was 1.29 µM; in the assay on AKT1 it was 2.03 µM; in the assay with AKT2, 1.19 µM; with CDK6, 1.71 µM; in the assay on FLT3 it was 1.11 µM; in the assay with HSP90B1 it was 0.749 µM. The potency estimated from few doses with IARS is 1.48 µM; in the assay with MAP2K1, 1.44 µM; in the assay with MAP2K2 it was 1.11 µM; with MAPK14, 0.906 µM; in the assay on MAPKAPK2, 1.55 µM; with MDN1 it was 0.156 µM. Besides, the potency estimated from few doses is 2.22 µM in the assay on NNT; 1.08 µM with NQO1; 2.31 µM with PYGL; 1.87 µM in the assay with RIOK2 (compound concentrations: 100 nM and 1000 nM (sheet 'Samples'), CATDS: 4.9711958169324999E-2); 1.36 µM in the assay with VDAC3.
